In PubChem BioAssay AID1159580 (chemical genetic matrix, 2015):
In all, about 5,500 compounds went through this assay and about 2,000 (36%) were called active. Roughly 18% stayed inconclusive and do not appear here. Rule as the data show it: active = normalized growth mostly below about 0.91 (no sharp cut-off); inconclusive = no clear call, values can overlap the other calls; inactive = mostly above about 0.92. This is one part of the list.

Test: chemical genetic growth profiling, strain panel (AID 1159580);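 also: tested at 20 µM; growth read once vehicle control cultures reached saturation at 30 °C; 1 = growth at the plate median or of vehicle wells; lower values mean less growth of the strain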
Conditions: S. cerevisiae deletion strains, growth OD
[1] = locus YBL105C, strain PKC1, stronger effect = lower value
[2] = locus YBR135W, strain CKS1, stronger effect = lower value
[3] = locus YBR136W, strain MEC1, stronger effect = lower value
[4] = locus YDL017W, strain CDC7, stronger effect = lower value
[5] = locus YDL108W, strain KIN28, stronger effect = lower value
[6] = locus YDL214C, strain PRR2, stronger effect = lower value
[7] = locus YDR052C, strain DBF4, stronger effect = lower value
[8] = locus YDR226W, strain ADK1, stronger effect = lower value
[9] = locus YDR477W, strain SNF1, stronger effect = lower value
[10] = locus YER123W, strain YCK3, stronger effect = lower value
[11] = locus YER133W, strain GLC7, stronger effect = lower value
[12] = locus YFL029C, strain CAK1, stronger effect = lower value
[13] = locus YFR003C, strain YPI1, stronger effect = lower value
[14] = locus YFR019W, strain FAB1, stronger effect = lower value
[15] = locus YFR028C, strain CDC14, stronger effect = lower value
[16] = locus YGR040W, strain KSS1, stronger effect = lower value
[17] = locus YGR052W, strain FMP48, stronger effect = lower value
[18] = locus YGR092W, strain DBF2, stronger effect = lower value
[19] = locus YHR030C, strain SLT2, stronger effect = lower value
[20] = locus YHR079C, strain IRE1, stronger effect = lower value
[21] = locus YHR082C, strain KSP1, stronger effect = lower value
[22] = locus YHR205W, strain SCH9, stronger effect = lower value
[23] = locus YIL147C, strain SLN1, stronger effect = lower value
[24] = locus YJL095W, strain BCK1, stronger effect = lower value
[25] = locus YJL157C, strain FAR1, stronger effect = lower value
[26] = locus YJR016C, strain ILV3, stronger effect = lower value
[27] = locus YJR066W, strain TOR1 (second series), stronger effect = lower value
[28] = locus YJR066W, strain TOR1, stronger effect = lower value
[29] = locus YKL048C, strain ELM1, stronger effect = lower value
[30] = locus YKL067W, strain YNK1, stronger effect = lower value
[31] = locus YKL101W, strain HSL1, stronger effect = lower value
[32] = locus YLR113W, strain HOG1, stronger effect = lower value
[33] = locus YLR133W, strain CKI1, stronger effect = lower value
[34] = locus YLR403W, strain SFP1, stronger effect = lower value
[35] = locus YML070W, strain DAK1, stronger effect = lower value
[36] = locus YMR205C, strain PFK2 (second series), stronger effect = lower value
[37] = locus YNL006W, strain LST8, stronger effect = lower value
[38] = locus YNL020C, strain ARK1, stronger effect = lower value
[39] = locus YNL161W, strain CBK1, stronger effect = lower value
[40] = locus YNL183C, strain NPR1, stronger effect = lower value
[41] = locus YNL222W, strain SSU72, stronger effect = lower value
[42] = locus YNL307C, strain MCK1 (second series), stronger effect = lower value
[43] = locus YOL136C, strain PFK27, stronger effect = lower value
[44] = locus YOR061W, strain CKA2, stronger effect = lower value
[45] = locus YOR119C, strain RIO1, stronger effect = lower value
[46] = locus YOR231W, strain MKK1, stronger effect = lower value
[47] = locus YOR329C, strain SCD5, stronger effect = lower value
[48] = locus YPL031C, strain PHO85, stronger effect = lower value
[49] = locus YPL153C, strain RAD53, stronger effect = lower value
[50] = locus YPL204W, strain HRR25, stronger effect = lower value
[51] = locus YPL209C, strain IPL1, stronger effect = lower value
[52] = locus YPL256C, strain CLN2, stronger effect = lower value
[53] = locus YPR025C, strain CCL1, stronger effect = lower value
[54] = locus YPR111W, strain DBF20, stronger effect = lower value
[55] = strain NNK1, stronger effect = lower value

Measured: normalized growth

Clc1cccc(Nc2ncc(-c3ccc4c(c3)OCCCO4)s2)c1
inactive: locus YAR019C, strain CDC15, stronger effect = lower value 0.978 | [1] 0.989 | [2] 0.981 | [3] 0.98 | locus YBR160W, strain CDC28, stronger effect = lower value 0.983 | [4] 0.988 | locus YDL028C, strain MPS1, stronger effect = lower value 0.956 | locus YDL101C, strain DUN1, stronger effect = lower value 1 | [5] 0.978 | locus YDL132W, strain cdc53, stronger effect = lower value 0.986 | [6] 0.893 | [7] 0.986 | locus YDR054C, strain cdc34, stronger effect = lower value 0.989 | [8] 0.988 | [9] 0.909 | [10] 0.864 | [11] 0.892 | locus YFL009W, strain cdc4, stronger effect = lower value 0.99 | [12] 0.977 | [13] 0.985 | [14] 0.898 | [15] 0.963 | [16] 0.905 | [17] 0.862 | [18] 0.88 | [20] 0.663 | [21] 0.951 | [22] 0.824 | [23] 0.973 | [24] 0.731 | locus YJL128C, strain PBS2, stronger effect = lower value 0.951 | [25] 0.894 | [26] 0.994 | [27] 0.902 | [28] 0.95 | [29] 0.965 | [30] 0.927 | [31] 0.923 | locus YKL193C, strain SDS22, stronger effect = lower value 0.985 | locus YKL203C, strain TOR2, stronger effect = lower value 1.01 | [33] 0.866 | [34] 0.881 | [35] 0.872 | locus YMR001C, strain CDC5, stronger effect = lower value 0.984 | [36] 0.894 | locus YMR277W, strain FCP1, stronger effect = lower value 0.968 | [37] 0.995 | [38] 0.86 | [39] 0.982 | [40] 0.799 | locus YNL207W, strain RIO2, stronger effect = lower value 0.987 | [41] 0.98 | [42] 0.864 | locus YOL078W, strain AVO1, stronger effect = lower value 0.972 | [43] 0.873 | [44] 0.86 | [45] 0.953 | [46] 0.759 | [47] 0.984 | [48] 0.889 | [49] 0.872 | [50] 0.86 | [51] 0.983 | [53] 0.968 | locus YPR106W, strain ISR1, stronger effect = lower value 0.971 | [54] 0.959 | [55] 0.974 | strain TSCII, stronger effect = lower value 0.971
active: [19] 0.67 | [32] 0.682 | [52] 0.717

Clc1ccc(-c2cnc(Nc3cc(Cl)cc(Cl)c3)s2)cc1
active: [1] 0.63 | [2] 0.869 | [6] 0.134 | [9] 0.119 | [10] 0.158 | [11] 0.12 | [12] 0.514 | [14] 0.175 | [16] 0.142 | [17] 0.132 | [18] 0.148 | [19] 0.117 | [20] 0.204 | [21] 0.126 | [22] 0.0742 | [24] 0.16 | [25] 0.149 | [26] 0.791 | [27] 0.116 | [28] 0.109 | [29] 0.215 | [30] 0.164 | [31] 0.174 | [32] 0.163 | [33] 0.117 | [34] 0.0226 | [35] 0.166 | [36] 0.16 | [37] 0.679 | [38] 0.133 | [39] 0.529 | [40] 0.136 | [41] 0.608 | [42] 0.225 | [43] 0.147 | [44] 0.135 | [45] 0.46 | [46] 0.229 | [47] 0.781 | [48] 0.148 | [49] 0.136 | [50] 0.13 | [51] 0.625 | [52] 0.196 | [54] 0.674
inactive: [3] 0.956 | [4] 0.972 | [5] 0.972 | [7] 0.965 | [8] 0.964 | [13] 0.97 | [15] 0.966 | [23] 0.961 | [53] 0.927 | [55] 0.967
